Data from PubChem BioAssay AID1159580 (chemical genetic matrix, 2015).
Where “and” joins values, the source holds several entries; their conditions need not be identical. Equal entries are not always repeated. About 2,000 (36%) of roughly 5,500 compounds were called active. Inconclusive results (about 18%) are left out. Cut-off read from the data, not from the text of the source: active = normalized growth mostly below about 0.91 (no sharp cut-off); inconclusive = no clear call, values can overlap the other calls; inactive = mostly above about 0.92. This is one part of the list.

Assay: chemical genetic growth profiling, strain panel (AID 1159580);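 note: tested at 20 µM; growth read once vehicle control cultures reached saturation at 30 °C; 1 = growth at the plate median or of vehicle wells; lower values mean less growth of the strain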
Conditions: S. cerevisiae deletion strains, growth OD

Measured: normalized growth

CCC(=O)OCC(=O)[C@@]1(OC(=O)CC)[C@@H](C)CC2C3CCC4=CC(=O)C=C[C@]4(C)C3(F)[C@@H](O)C[C@@]21C (stereo partly drawn)
active: locus YAL013W, strain DEP1, stronger effect = lower value 0.876 | locus YBR021W, strain FUR4, stronger effect = lower value 0.779 | locus YDL035C, strain GPR1, stronger effect = lower value 0.846 | locus YDL134C, strain PPH21, stronger effect = lower value 0.844 | locus YDR162C, strain NBP2, stronger effect = lower value 0.708 | locus YER167W, strain BCK2, stronger effect = lower value 0.881 | locus YGR135W, strain pre9, stronger effect = lower value 0.863 | locus YGR252W, strain gcn5, stronger effect = lower value 0.71 | locus YIL066C, strain RNR3, stronger effect = lower value 0.806
inactive: locus YAL021C, strain ccr4, stronger effect = lower value 0.958 | locus YAL026C, strain drs2, stronger effect = lower value 1 | locus YAL030W, strain snc1, stronger effect = lower value 1 | locus YBL061C, strain skt5, stronger effect = lower value 1.01 | locus YBR009C, strain hhf1, stronger effect = lower value 0.999 | locus YBR023C, strain chs3, stronger effect = lower value 1.01 | locus YBR171W, strain sec66, stronger effect = lower value 1 | locus YBR229C, strain ROT2, stronger effect = lower value 0.925 | locus YBR231C, strain swc5, stronger effect = lower value 1.01 | locus YBR279W, strain paf1, stronger effect = lower value 1.01 | locus YCL011C, strain gbp2, stronger effect = lower value 0.988 | locus YCL016C, strain dcc1, stronger effect = lower value 1.01 | locus YCL029C, strain bik1, stronger effect = lower value 0.952 | locus YCL061C, strain MRC1, stronger effect = lower value 1.01 | locus YCL069W, strain vba3, stronger effect = lower value 0.996 | locus YCR088W, strain abp1, stronger effect = lower value 0.997 | locus YDL005C, strain med2, stronger effect = lower value 0.994 | locus YDL040C, strain nat1, stronger effect = lower value 1 | locus YDL074C, strain BRE1, stronger effect = lower value 0.793 | locus YDL101C, strain DUN1, stronger effect = lower value 0.95 | locus YDL185W, strain tfp1, stronger effect = lower value 0.927 | locus YDL192W, strain arf1, stronger effect = lower value 0.927 | locus YDR001C, strain nth1, stronger effect = lower value 0.991 | locus YDR069C, strain doa4, stronger effect = lower value 0.993 | locus YDR101C, strain arx1, stronger effect = lower value 0.948 | locus YDR137W, strain rgp1, stronger effect = lower value 1.01 | locus YDR150W, strain NUM1, stronger effect = lower value 0.974 | locus YDR159W, strain sac3, stronger effect = lower value 1.01 | locus YDR195W, strain ref2 1 | locus YDR297W, strain sur2, stronger effect = lower value 0.996 | locus YDR318W, strain mcm21, stronger effect = lower value 0.945 | locus YDR334W, strain swr1, stronger effect = lower value 1.01 | locus YDR335W, strain msn5, stronger effect = lower value 0.998 | locus YDR388W, stronger effect = lower value 0.947 | locus YDR392W, strain spt3, stronger effect = lower value 0.988 | locus YDR502C, strain sam2, stronger effect = lower value 0.926 | locus YEL003W, strain gim4, stronger effect = lower value 0.996 | locus YEL037C, strain rad23, stronger effect = lower value 0.987 | locus YEL061C, strain CIN8 (second series), stronger effect = lower value 0.989 | locus YEL061C, strain CIN8, stronger effect = lower value 0.935 | locus YER015W, strain faa2, stronger effect = lower value 0.995 | locus YER016W, strain bim1, stronger effect = lower value 1.01 | locus YER110C, stronger effect = lower value 0.952 | locus YER111C, strain swi4, stronger effect = lower value 0.999 | locus YER155C, strain BEM2 (second series), stronger effect = lower value 1.01 | locus YER155C, strain BEM2, stronger effect = lower value 0.963 | locus YFR010W, strain ubp6, stronger effect = lower value 0.993 | locus YGL078C, strain dbp3, stronger effect = lower value 0.975 | locus YGL086W, strain mad1, stronger effect = lower value 0.954 | locus YGL167C, strain pmr1, stronger effect = lower value 1 | locus YGL173C, strain kem1, stronger effect = lower value 1 | locus YGL227W, strain vid30, stronger effect = lower value 0.995 | locus YGL240W, strain doc1, stronger effect = lower value 1 | locus YGL248W, strain PDE1, stronger effect = lower value 0.943 | locus YGL253W, strain hxk2, stronger effect = lower value 1.03 | locus YHR013C, strain ard1, stronger effect = lower value 1.01 | locus YHR027C, strain rpn1, stronger effect = lower value 1 | locus YHR079C, strain IRE1 (second series), stronger effect = lower value 0.974 | locus YHR079C, strain IRE1, stronger effect = lower value 1.02 | locus YHR094C, strain hxt1, stronger effect = lower value 0.965 | locus YHR129C, strain ARP1, stronger effect = lower value 0.943 | locus YHR142W, strain chs7, stronger effect = lower value 0.988 | locus YHR200W, strain rpn10, stronger effect = lower value 0.929 | locus YIL073C, strain SPO22, stronger effect = lower value 0.825 | locus YIL125W, strain kgd1, stronger effect = lower value 0.971 | locus YIR030C, strain dcg1, stronger effect = lower value 0.959 | locus YJL092W, strain hpr5, stronger effect = lower value 0.996 | locus YJL095W, strain BCK1 (second series), stronger effect = lower value 1 | locus YJL115W, strain asf1, stronger effect = lower value 0.999 | locus YJL129C, strain trk1, stronger effect = lower value 0.951 | locus YJL134W, strain LCB3, stronger effect = lower value 0.961 | locus YJL154C, strain vps35, stronger effect = lower value 0.981 | locus YJL164C, strain tpk1, stronger effect = lower value 1 | locus YJL166W, strain qcr8, stronger effect = lower value 0.997 | locus YJL168C, strain set2, stronger effect = lower value 0.956 | locus YJL187C, strain SWE1 (second series), stronger effect = lower value 0.942 | locus YJL187C, strain SWE1, stronger effect = lower value 0.996
0.896 (active) and 0.998 (inactive): locus YHR030C, strain SLT2, stronger effect = lower value
0.761 (active) and 1.01 (inactive): locus YJL095W, strain BCK1, stronger effect = lower value
